Shiga toxin inh = blocks Shiga toxin action in Vero cells; 290,000 tested, 9.2% active; inhibition, % at 38.7 µM; Vero cells, Shiga toxin protein synthesis inhibition reporter; in the data active = inhibition mostly above about 28%, no sharp cut-off; inactive = mostly below about 43%
CHX counter = counter-screen for Shiga toxin inhibitors: cycloheximide protein synthesis inhibition; max response, %; AID 2314; 300,000 tested, 12% active; cell reporter, cycloheximide protein synthesis inhibition counterscreen; in the data active = max response mostly above about 13%, no sharp cut-off; inactive = mostly below about 14%; note: read at 38.3 µM for the half of the compounds with a filed dose
LmPK inh = LmPK (Leishmania mexicana) enzyme inhibition; Q27686; purified LmPK, Kinase-Glo ATP luminescence, 1 h; Potency, µM (highest dose often 57.5 µM), hits mostly inhibitors; 290,000 tested, 0.37% active; AID 1721
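qHTS format; LmPK 0.1 nM; substrates PEP 0.5 mM and ADP 0.1 mM. One-hour room-temperature incubation, then coupled luciferase luminescence; 0.5 nM enzyme wells mark activation.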
Tb PYK inh = blocks Trypanosoma brucei pyruvate kinase. Q57TT1. TbPYK enzyme, Kinase-Glo Plus ATP luminescence, 45 min. Potency, µM (titrated, usually from 76.8 µM), most hits filed as inhibitors. 410,000 tested, 0.12% active; note: nearly all actives have a fitted effect of over 50% in size
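Activity of T. brucei pyruvate kinase was followed by Kinase-Glo Plus luminescence after the enzyme reacted 45 min at room temperature with 130 uM ADP (final) and substrate. Test compounds were added before ADP at multiple concentrations.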
Sm TGR inh = blocks Schistosoma mansoni thioredoxin glutathione reductase; AID 485364; purified TGR, DTNB reduction, TNB absorbance 405 nm; Potency, µM (titrated, usually from 114 µM), actives largely listed as inhibitors; 360,000 tested, 3% active; note: nearly all actives have a fitted effect of over 60% in size
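Kinetic colorimetric format: TGR-catalysed, NADPH-driven DTNB reduction monitored via TNB absorbance. Enzyme dispensed at 20 nM; compound exposure 15 min at room temperature before reaction start.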
FBPA Giardia inh = Giardia lamblia aldolase inhibition. A8B2U2. Potency, µM (doses to about 59.6 µM), most hits filed as inhibitors. purified Giardia FBPA. AID 2451. 290,000 tested, 0.71% active; note: nearly all actives have a fitted effect of over 55% in size
Target sequence (A8B2U2 whole entry, looked up): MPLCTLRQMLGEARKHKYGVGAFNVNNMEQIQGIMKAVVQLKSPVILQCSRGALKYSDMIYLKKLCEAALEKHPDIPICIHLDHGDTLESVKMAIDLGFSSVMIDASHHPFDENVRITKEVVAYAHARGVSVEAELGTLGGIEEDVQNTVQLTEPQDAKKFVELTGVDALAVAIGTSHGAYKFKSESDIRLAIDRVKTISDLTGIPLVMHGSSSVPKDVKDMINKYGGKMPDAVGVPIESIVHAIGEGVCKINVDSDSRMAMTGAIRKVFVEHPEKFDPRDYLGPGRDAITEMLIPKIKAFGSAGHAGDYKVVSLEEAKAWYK
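40 nM FBPA preincubated 10 min at RT with compound (up to 57.5 uM final), then substrate plus GAPDH/TPI/NAD/arsenate coupling and diaphorase/resazurin added. Fluorescence read after 20 min at RT, 525/598 nm.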
A number is an active result; – = inactive; ? = inconclusive; · = not tested or not shown; + = active, no number; [ ] = another dose, or the depositor's remark. The full list was thinned out, with hits kept by preference. Unless noted, calls come from the whole dose curve; as a rule, active = well fitted curve in the direction sought with a large enough effect; inconclusive = small, poorly fitted or top-dose-only effect, or another doubt; inactive = no such curve, though single readings can be large; an effect the other way counts as inactive or inconclusive.

SMILES | Shiga toxin inh | CHX counter | LmPK inh | Tb PYK inh | Sm TGR inh | FBPA Giardia inh
Cc1ccc(S(=O)(=O)Cn2nnnc2C(C(C)C)N2CCc3ccccc3C2)cc1 (configuration not stated) | – | – | – | – | 28.2µM | –
Cc1ccc2cc(-c3noc(C4CCCO4)n3)c(=O)[nH]c2c1 (configuration not stated) | – | 17 | – | – | – | –
COc1ccc2c(C)c(CCC(=O)NCCc3ccccc3)c(=O)oc2c1 | · | · | · | – | – | ·
Cc1cccc(C(=O)NCC(c2cccs2)S(=O)(=O)c2cccs2)c1 (configuration not stated) | · | · | · | – | ? | ·
Cc1ccc(C(=O)Cn2nnc3ccccc32)cc1[N+](=O)[O-] | 93.5 | 27.8 | – | – | – | –
O=C(Nc1ccc(F)cc1F)N1CCCCCC1 | – | 27 | – | – | – | –
COc1ccc(CC(=O)NCc2cccs2)cc1OC | – | – | – | – | – | –
O=c1c2ccccc2c(-c2ccc(Cl)cc2)nn1-c1ccccc1 | – | – | – | – | – | –
Cc1ccc(NC(=O)Cn2c(=S)[nH]c3ccccc32)cc1 | – | 22 | – | – | – | –
COc1cc(NC(=O)c2cc(-c3cccs3)on2)cc(OC)c1OC | – | – | – | – | – | –
O=C(N/N=C/c1cccnc1)C1CCCCC1 | – | – | – | – | – | –
CCOC(=O)c1cc(C(=O)OCC)cc(-n2cc(O)c(C(=O)OCC)n2)c1 | – | – | – | – | – | ·
CCOCCc1nn2c(=O)cc(CSCC(=O)Nc3ccccc3)nc2s1 | – | 21 | – | – | – | ·
O=C(/C=C/c1ccc(F)cc1)N1CCN(c2ncccn2)CC1 | 71 | 24 | – | – | – | –
CC/C(=N\NC(=O)c1ccc2c(c1)OCO2)c1ccccc1 | 46.0 | 37.4 | – | – | – | –
O=C(Cc1cccs1)Nc1nc2c(ccc3ccccc32)s1 | 86 | 34 | – | – | – | –
COc1ccc(C(=O)n2c(-c3ccco3)nc3ccccc32)cc1 | – | 31 | – | – | – | –
CC(C)CSc1oc(-c2ccco2)nc1S(=O)(=O)c1ccccc1 | – | – | – | – | 44.7µM | –
COc1ccc(NC(=O)NCCC2=CCCCC2)cc1 | 71 | 28 | – | – | · | –
COc1cc2[nH]c(C(=O)N(C)Cc3ccccc3)cc2c(OC)c1OC | – | – | – | – | – | –
O=C(O)c1ccccc1-c1cn2cc(Cl)ccc2n1 | – | – | – | – | – | ?
Cc1cccc2c(N=NC(=O)C(C)n3cnc4ccccc4c3=O)c(O)[nH]c12 (configuration not stated) | · | · | · | – | · | ·
CCCN(c1ccccc1F)S(=O)(=O)c1c[nH]c(C(=O)OC)c1 | – | – | – | – | – | –
Nc1c(-c2n[nH]c(=S)n2-c2ccc(Cl)cc2Cl)cnn1-c1ccccc1 | – | – | – | – | – | –
O=C(OCc1cc(=O)n2nc(C3CCCCC3)sc2n1)c1ccc(F)cc1 | · | · | · | – | – | ·
SMILES | Shiga toxin inh | CHX counter | LmPK inh | Tb PYK inh | Sm TGR inh | FBPA Giardia inh
CCOC(=O)C(NC(=O)c1ccccc1)=C1CCCCC1 | – | – | – | – | – | –
Cc1ccc(C(=O)NCCC(=O)N2CCC3(CC2)NCCc2[nH]cnc23)cc1C | – | 11 | – | – | – | –
O=C(N/N=C/c1cccc(O)c1)c1ccc(COc2cccc3cccnc23)cc1 | 34.5 | 21.0 | – | – | – | –
Cc1ccnc(NC(=O)c2ccc([N+](=O)[O-])s2)c1 | 85.1 | 59.9 | – | – | – | –
COc1ccc(NC(=O)C2Cc3c(-c4cccc(C(C)=O)c4)ccnc3O2)cn1 (configuration not stated) | · | · | · | – | · | ·
Cc1coc(C)c1C(=O)Nc1ccc2ccccc2c1 | 90 | 64 | – | – | – | –
O=C1CC(c2ccco2)c2ccc3ccccc3c2N1 (configuration not stated) | – | – | – | – | 44.7µM | –
O=C1/C(=C/N(C(=O)c2ccco2)c2ccc(Br)cc2)Sc2ccccc21 | – | 37 | – | – | 13µM | –
O=C(c1cc(-c2ccc3c(c2)OCO3)on1)N1CCCCC1 | 55 | 25 | – | – | – | –
Cc1ccc(NC(=O)c2ccoc2C)cc1C | 106.8 | 40.2 | 14.1µM | – | – | –
O=C(CCc1ccccc1)Nc1ccccc1F | 74 | 30 | ? | – | – | –
O=Cc1cn(-c2ccccc2)nc1-c1ccc(F)cc1 | – | + | – | – | – | –
COc1ccc(-c2nnc(SCC#N)o2)cc1 | – | 14.6 | – | – | – | –
COc1cc(/C=C(\C#N)c2nc3ccccc3n2C)cc(OC)c1OC | · | · | · | – | – | ·
CNC(=S)Nc1cccc2[nH]ncc12 | – | – | – | · | – | –
CCC(c1nnnn1-c1ccc2c(c1)OCCO2)N1CCN(C(=O)C2CCCO2)CC1 (configuration not stated) | · | · | · | – | · | ·
COc1cc2c(=O)n(CCc3ccccc3)c(=O)n(CC(=O)Nc3ccccc3)c2cc1OC | · | · | · | – | – | ·
COc1cc(OC)c(OC)cc1CN1CCN(c2ccc(F)cc2)CC1 | – | – | – | – | – | ?
Cc1occc1-c1nnc(SCC(=O)N2CCCc3ccccc32)n1Cc1ccco1 | – | – | – | – | 40µM | –
C[C@@H]1CN([C@@H](C)CO)C(=O)CCCn2cc(nn2)CO[C@H]1CN(C)S(=O)(=O)c1ccc2c(c1)OCCCO2 | · | · | · | – | · | ·
Cc1ccccc1N1C(=O)/C(=C/c2ccco2)C(=O)NC1=S | – | – | – | · | 44.7µM | ?
Cc1ccc(C(=O)N2CCC(Cc3ccccc3)CC2)cc1S(=O)(=O)N1CCOCC1 | · | · | · | – | – | ·
O=C(NNc1c2ccccc2nc2ccccc12)c1ccccc1O | – | 25 | – | – | – | –
COc1ccc2nc3c(nc2c1)CCCC3 | – | 33.2 | – | – | – | –
COc1cc2c(cc1OC)CN(Cc1ccccc1)CC2 | – | – | – | – | – | ?
Cc1cc(C(=O)CN2C(=O)C(=O)N(CC(C)C)C2=O)c(C)n1-c1ccccc1F | – | 16.9 | – | – | – | –

High-throughput results (PubChem)
